Most compounds without a hit are left out; they make up all but 3.1% or so of the library.
BRCA1 expr act – qHTS Assay to Identify Small Molecule Activators of BRCA1 Expression. hit rate 1.1% among 380,000. MCF7-BRCA1-FFLuc reporter, luminescence, 48 h; response scale: scaled: vehicle 0%, 10 µM genistein 100%. Potency, µM (top dose mostly 46.1 µM), usual class: activators. AID 624202, 2012; further: nearly all actives have a fitted effect of over 80% in size
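Compounds are tested at multiple concentrations on MCF7 BRCA1-luciferase reporter cells seeded at 2000 per well; after 48 h, a single luminescence end-point is taken and curves fitted to the normalized data.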
ELG1 repair inh – qHTS screen for small molecules that inhibit ELG1-dependent DNA repair in human embryonic kidney (HEK293T) cells expressing luciferase-tagged ELG1; hit rate 2.3% among 330,000; HEK293T ELG1-luciferase reporter, luminescence, 16 h; DNA damage induced by 5-fluorouridine; Potency, µM (series often up to 46.1 µM), hits mostly inhibitors; further: nearly all actives have a fitted effect of over 55% in size
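In this reporter screen, reduction of luminescence relative to DMSO vehicle indicated activity. Compounds and 5-fluorouridine were added together to 2,000 cells per well, incubated for 16 hr at 37 °C, then developed with ONE-Glo.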
IL2 activator – qHTS of IL-2 Activators; hit rate 0.065% among 360,000; IL-2 activation reporter assay, cell-based qHTS; stimulated with anti-CD3/CD4/CD28 beads; in transgenic mouse T cells; activation, % (series mostly up to about 46 µM); AID 652025, 2013; in the data active means activation above about 50%; inconclusive means mostly about 30% to 49%
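Unstimulated transgenic mouse T cells preincubated 60 min with compound, then stimulated with anti-CD3/anti-CD4-coated beads plus anti-CD28 for 18 h at 37 degrees C. IL-2 response read as EGFP and DsRed fluorescence by plate cytometry.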
Nrf2 ARE act – qHTS of Nrf2 Activators; hit rate 0.31% among 410,000; AID 624171, 2012; AREc32 ARE-luciferase reporter (MCF7-derived line), luminescence, 24 h; Potency, µM (highest dose often 46.1 µM), hits mostly activators; further: nearly all actives have a fitted effect of over 65% in size
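For detection, Steady-Glo was added and plates sat 30 min at RT; before that, AREc32_Fluc cells grown overnight in OPTI-MEM/5% FBS had been treated with 23 nL compound for 24 hr at 37 deg C.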
Hits are given with their value; – = inactive; ? = inconclusive; · = no result shown; [ ] = remark or other dose. Unless noted, the call rests on the fitted dose curve; in most records, active means well fitted curve in the direction sought with a large enough effect; inconclusive means small, poorly fitted or top-dose-only effect, or another doubt; inactive means no such curve, though single readings can be large; an effect the other way counts as inactive or inconclusive.

SMILES | BRCA1 expr act | ELG1 repair inh | IL2 activator | Nrf2 ARE act
COC(=O)C[C@@H]1CC[C@@H](NS(=O)(=O)c2ccc(OC)cc2)[C@@H](CO)O1 | · | · | – | ·
CC(=O)Nc1ccc(NC(=O)C(C)OC(=O)c2ccccc2NS(=O)(=O)c2cccs2)cc1 (centres undefined) | – | – | – | –
CCc1ccc(NC(=O)CSc2ncc(S(=O)(=O)c3cc(C)ccc3C)c(=O)[nH]2)cc1 | – | · | · | –
COc1ccc(-c2onc(C)c2C)cc1S(=O)(=O)Nc1cccc(C#N)c1 | · | · | · | –
Cc1ccc(C)c2[nH]c(=O)c(CCNC(=O)c3cc4ccccc4o3)cc12 | – | ? | – | –
COc1ccc(CNCc2ccc3c(c2)n(C)c(=O)n3C)cc1 | · | · | · | –
CC1=C(C(=O)N2CCCCCC2)CC(CC(=O)NC2CCCC2)C(=O)N1Cc1ccc(C(C)(C)C)cc1 (centres undefined) | – | · | – | –
O=[N+]([O-])c1cc(Cl)ccc1-c1nc(-c2ccccc2)no1 | 2.82µM | ? | – | ?
CC[C@]12C(=O)N(C)C[C@H]([C@@H]3C(=O)N(C)C(=O)[C@@H]31)N2C(=O)c1ccc(Cl)c(Cl)c1 | – | · | – | –
Cc1ccccc1NC1=C/C(=N\S(=O)(=O)c2cccs2)c2ccccc2C1=O | – | 3.7µM | – | –
CC(/C=N/NC(=O)c1cccs1)=C\c1ccco1 | ? | ? | – | 14µM
CCOC1=C2[C@@H](CN(S(=O)(=O)c3ccc(C)cc3)[C@H]2c2cccc3ccccc23)[C@H]2C(=O)N(C3CCCCC3)C(=O)[C@H]2C1 | – | · | – | –
Cc1ccc(-c2nnc(N3CCN(C(=O)COc4ccccc4)CC3)c3ccccc23)cc1 | – | 20.6µM | – | –
COc1ccc(OC)c(NC(=O)CN2CCCN(Cc3ccccc3Cl)S2(=O)=O)c1 | · | · | · | –
COc1cccc(Cn2c(=O)n(Cc3ccco3)c(=O)c3oc4ccccc4c32)c1 | · | · | · | –
O=[N+]([O-])c1ccc(CSc2nc3ccccc3[nH]2)cc1 | 3.98µM | ? | – | –
CC(=O)N1CCc2c(sc3c2c(=O)n(-c2ccccc2)c(=O)n3CC(=O)c2ccc(F)cc2)C1 | – | · | · | –
COc1ccc(C(C(=O)NCc2ccccc2)N(Cc2ccco2)C(=O)c2snc(C(N)=O)c2N)cc1 (centres undefined) | – | 21µM | – | –
O=C(/C=C/Nc1ccccc1C(F)(F)F)c1ccco1 | – | ? | – | 1.78µM
Cn1c(=O)n(CCOc2ccccc2Cl)c2ccccc21 | 5µM | ? | – | –
CCn1c(C)nc2cc(S(=O)(=O)N3CCCCC3)ccc21 | – | 18µM | – | –
COc1ccc(N(CC(C)C)S(=O)(=O)c2nnc(NC(=O)c3cccs3)s2)cc1 | · | · | · | –
COc1ccc(S(=O)(=O)Nc2ccc3c(c2)C(=O)N([C@@H](C)CO)C[C@H](C)[C@H](CN(C)S(=O)(=O)c2ccc(F)cc2)O3)cc1 | – | 21µM | – | –
COc1ccc(CCNC(=O)c2ccc(-c3ccc([N+](=O)[O-])cc3Cl)o2)cc1OC | – | 18µM | – | –
COc1ccc(CNC(=O)CSCc2ccc(C)cc2)c(OC)c1 | · | · | · | –
SMILES | BRCA1 expr act | ELG1 repair inh | IL2 activator | Nrf2 ARE act
O=C(Nc1ccc2nc(SCC(=O)N3CCCC3)sc2c1)c1cccc(F)c1 | · | · | · | –
O=C(CCSc1ccccc1)Nc1ccc(OCc2ccccc2)cc1 | 11µM | – | – | –
Oc1c(Cl)cc(Cl)c2cccnc12 | – | 2.3µM | – | –
COc1ccc(CNc2nc(N)nc3nc[nH]c23)cc1 | – | · | · | ·
CCOc1ccc2nc(NC(=O)c3ccc(OC)c(S(=O)(=O)N4CCOCC4)c3)sc2c1 | – | 13µM | – | –
COc1ccc(Nc2c(-c3cc(Br)ccc3O)nc3ncccn23)cc1OC | · | · | · | –
CCC(=NCCc1c(C)[nH]c2ccc(OC(F)(F)F)cc12)C1=C(O)CC(c2ccccc2)CC1=O (centres undefined) | – | ? | – | –
CC[C@@H](C)[C@@H](C(=O)N1CCN(C(=O)OC(C)(C)C)CC1)n1cc(CCCCNC(=O)OC(C)(C)C)nn1 | – | 21µM | – | –
Cc1ccc(CNC(=O)CSCc2cccc(F)c2)cc1 | ? | – | – | –
Cc1cccc(-c2nc(C)c(CCNC(=O)C(=O)Nc3cccc(Cl)c3C)s2)c1 | – | · | · | –
Cc1ccc(NC(=O)c2ccc3c(c2)OCO3)cc1S(=O)(=O)N1CCOCC1 | – | 18.3µM | – | –
CC(=O)N1N=C(c2c(-c3ccccc3)c3cc(C)ccc3[nH]c2=O)CC1c1ccco1 (centres undefined) | – | 23µM | – | –
CCOC(=O)c1ccc(NC(=O)c2nn(CC)cc2Br)cc1 | ? | ? | – | –
Cc1cccc(N2CCN(C(=O)CN3CCSc4ccccc43)CC2C)c1 (centres undefined) | – | · | · | –
COc1ccccc1C(=O)COC(=O)c1cc(=O)[nH]c2ccccc12 | – | ? | – | –
Cc1cc(OCC(=O)Nc2ccc(Br)cc2)cc2c1C(=O)CC(C)(C)O2 | – | 15µM | – | –
Cc1ccsc1C(=O)OCC(=O)c1ccc[nH]1 | 5.6µM | ? | – | –
COc1ccc(CN2CCN(C(=O)c3ccc(CNS(=O)(=O)c4ccc(C)cc4)cc3)CC2)c(OC)c1OC | – | 9.2µM | – | –
C=C1C=C(C(F)F)n2ncc(C(=O)NCCc3ccc(Cl)cc3)c2N1 | – | · | · | ·
Cc1ccc(C)c(OCCn2nnc3ccccc32)c1 | – | ? | – | –
COc1ccc(-n2c(C)n[nH]c2=O)cc1 | – | – | – | –
CCCCC(=NCCc1c(C)[nH]c2ccc(OC)cc12)C1=C(O)CC(c2ccccc2)CC1=O (centres undefined) | – | 10µM | – | –
COc1ccc(-n2c(-c3ccc(Br)cc3)c[n+]3c2CCCCC3)cc1 | – | 5.2µM | – | –
COc1ccc(/C=C2\CCc3ccccc3C2=O)cc1OC | – | ? | – | ?
CCN(CCCNC(=O)CCc1nc(-c2ccc(OC)cc2)no1)c1cccc(C)c1 | – | 18µM | – | –
SMILES | BRCA1 expr act | ELG1 repair inh | IL2 activator | Nrf2 ARE act
C(=N\Nc1nc(Nc2ccccc2)nc(N2CCOCC2)n1)/c1c[nH]c2ccccc12 | – | 16µM | – | –
CCN(CC)c1ccc2nc3ccccc3[n+](CC)c2c1 | – | 3.7µM | – | –
COc1ccc(C(=O)CN2CCN(c3cc(C)nc4ccccc34)CC2)cc1 | – | 8.2µM | – | –
CN(C)c1ccc(/C=C/c2sc3ccccc3[n+]2CCCCI)cc1 | – | · | · | ·
CCc1nc2oc3ccccc3c(=O)c2c(=O)n1CCOC | – | – | – | –
Cc1ccc(-c2cc(C(=O)N3CCCc4ccccc43)no2)cc1 | 3.2µM | ? | – | –
Cc1ccc(S(=O)(=O)Cc2nc(-c3ccc(C(=O)NCc4ccccc4F)cc3)oc2C)cc1 | – | · | · | ·
Cc1cccc(NC(=O)COc2cccc3c2CCN(C)C3=O)c1C | – | ? | – | –
Cc1cc(C)c2nc3s/c(=C/c4ccccc4)c(=O)n3c2c1 | · | – | · | ·
CC(C)CCn1cnc2c(cnn2-c2ccc(F)cc2)c1=O | 8.9µM | ? | – | –
O=C(C1=C[C@@H](c2ccc3c(c2)OCO3)C[C@@H](OCCCCO)O1)N1CCN(Cc2ccc3c(c2)OCO3)CC1 | – | – | – | –
COc1ccc(Nc2ncc3c(n2)CC(c2ccccc2)CC3=O)cc1 (centres undefined) | – | 15µM | – | –
O=C(Nc1ccc(Cl)cc1)C1CCN(c2nc3ccccc3n3cccc23)CC1 | · | · | · | –
